We go through 13 molecules from PubChem BioAssay (NCI).

Test systems include NCI-H23 lung; NCI-H226 lung; NCI-H322M lung; HOP-62 NSCLC; NCI-H460 lung; HOP-92 NSCLC; NCI-H522 lung; A549/ATCC NSCLC; 786-0 renal; COLO 205 colon.
Common to all, as to test: NCI-60 one-dose screen, 48 h (100 = growth as untreated, 0 = no growth, -100 = all killed)
Conditions in all cases: 10 µM unless noted

SMILES strings stand for the structures. Compounds without any hit were thinned out: in the full panel of roughly 83,000, 20% have a hit.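 Step 1: grow cells in 96-well plates. Step 2: add test compound at a single concentration. Step 3: incubate 48 h. Step 4: record percent growth.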 A number with no mark means an inactive call. Activity calls are given as the source filed them. How the source made its calls: active means growth percent below 10; inactive means the rest.

On to `COC(=O)[C@]12CC[C@@H](C)[C@H](C)[C@@H]1C1=CC[C@@H]3[C@@]4(C)C(C#N)=CC(C)=C4CC[C@@]3(C)[C@]1(C)CC2`, for which the growth with NCI-H23 lung was 78.2%; in the assay with NCI-H226 lung, 82.7%; with NCI-H322M lung, 108%; in the assay on HOP-62 NSCLC, 113%; in the assay with NCI-H460 lung, 89.3%; with HOP-92 NSCLC, 91.7%. Further, the growth with NCI-H522 lung is 78.1%; in the assay with A549/ATCC NSCLC it was 92.2%; in the assay with 786-0 renal, 93%; with COLO 205 colon, 86.1%.
Consider `Clc1ccc(Nc2nccc(Nc3ccc4[nH]ncc4c3)n2)cc1`, for which the growth in the assay on NCI-H23 lung is 45.7%; in the assay with NCI-H226 lung it was 28.2%; in the assay with NCI-H322M lung, 74.8%; with HOP-62 NSCLC, 65.5%; in the assay with NCI-H460 lung, 41%; with HOP-92 NSCLC it was -0.955% (active). The growth was 20.8% with NCI-H522 lung, 50.2% with A549/ATCC NSCLC, 57.4% in the assay on 786-0 renal and 42.2% in the assay on COLO 205 colon.
Regarding `CN1C/C=C\CCOc2cccc(c2)-c2ccnc(n2)Nc2cccc(c2)C1`, the growth in the assay on NCI-H23 lung was -56.6% (active); in the assay with NCI-H226 lung, -33.7% (active); in the assay on NCI-H322M lung, -17.7% (active); with HOP-62 NSCLC, -44.5% (active); in the assay with NCI-H460 lung, -73.6% (active); in the assay with HOP-92 NSCLC, -15.5% (active). The growth was -70.1% (active) with NCI-H522 lung, -50.1% (active) in the assay with A549/ATCC NSCLC, -85.9% (active) in the assay with 786-0 renal and -81.6% (active) with COLO 205 colon.
Regarding `COc1ccc(Br)cc1NC(=O)Nc1cccc2c1ccn2Cc1ccnc(N)c1`, the growth with NCI-H23 lung was 55.1%; in the assay with NCI-H226 lung it was 22.2%; in the assay on NCI-H322M lung it was 32.7%; in the assay with HOP-62 NSCLC, -44.7% (active); with NCI-H460 lung, 14.6%; in the assay on HOP-92 NSCLC, -7.4% (active). For the same molecule, the growth is -50.9% (active) in the assay on NCI-H522 lung, 18.9% in the assay on A549/ATCC NSCLC, 31.2% in the assay on 786-0 renal and -57.5% (active) with COLO 205 colon.
In the case of `CC1(C=O)NC(=O)NC1=O` (stereo not given), the growth with NCI-H23 lung is 105%; in the assay on NCI-H226 lung it was 92.8%; in the assay with NCI-H322M lung, 102%; in the assay on HOP-62 NSCLC, 68.4%; in the assay on NCI-H460 lung it was 108%; in the assay with HOP-92 NSCLC, 96.4%. Moreover, the growth with NCI-H522 lung was 77.1%; in the assay with A549/ATCC NSCLC, 55.7%; in the assay on 786-0 renal, 104%; with COLO 205 colon it was 100%.
Regarding `O=C(Nc1ccc(-c2ccnc(Nc3ccc(N4CCOCC4)cc3)n2)cc1)[C@@H]1CCCN1`, the growth in the assay on NCI-H23 lung is 65.6%; in the assay on NCI-H226 lung, 48.6%; in the assay with NCI-H322M lung, 67.6%; in the assay on HOP-62 NSCLC, 33.6%; with NCI-H460 lung, 50.7%; in the assay with HOP-92 NSCLC it was 50.2%. Further, the growth is 48.3% with NCI-H522 lung, 45% in the assay on A549/ATCC NSCLC, 40.3% with 786-0 renal and 44.6% in the assay on COLO 205 colon.
Consider `Cc1ccc(Nc2nccc(N(C)c3ccc4c(C)n(C)nc4c3)n2)cc1S(N)(=O)=O`, for which the growth with NCI-H23 lung is 15.6%; with NCI-H226 lung, 27.5%; in the assay on NCI-H322M lung, 7.5% (active); in the assay on HOP-62 NSCLC it was 12.4%; in the assay with NCI-H460 lung, 21.5%; in the assay on HOP-92 NSCLC, -56.2% (active). The growth in the assay on NCI-H522 lung is 10.7%; with A549/ATCC NSCLC, 5.92% (active); with 786-0 renal, 35.7%; with COLO 205 colon, -10.3% (active).
Consider `C/C(=C(/c1ccc(Cl)cc1)c1ccc(OCCN2CCCCCC2)cc1)c1ccccc1`, for which the growth is 74.9% in the assay on NCI-H23 lung; 95.8% in the assay on NCI-H226 lung; 93.2% with NCI-H322M lung; 90.3% with HOP-62 NSCLC; 76.3% in the assay with NCI-H460 lung; 82.6% with HOP-92 NSCLC. Besides, the growth in the assay with NCI-H522 lung is 72.9%; in the assay with A549/ATCC NSCLC it was 67.8%; in the assay with 786-0 renal it was 82%; with COLO 205 colon, 15.9%.
On to `O=C(NOCCO)c1ccc2cncn2c1Nc1ccc(I)cc1F`, for which the growth is 18.8% with NCI-H23 lung; 56.7% with NCI-H226 lung; 24.1% with NCI-H322M lung; 35.7% with HOP-62 NSCLC; 74.7% in the assay with NCI-H460 lung; -19.6% (active) in the assay with HOP-92 NSCLC. Moreover, the growth in the assay on NCI-H522 lung is 60.4%; in the assay on A549/ATCC NSCLC it was 25.4%; with 786-0 renal, 81.6%; in the assay with COLO 205 colon, 6.84% (active).
Regarding `O=C(CNc1nc2ccccc2s1)Nc1ccc(-c2nc3ccccc3s2)cc1`, the growth is 88.9% with NCI-H23 lung; 92.4% with NCI-H226 lung; 92.3% in the assay with NCI-H322M lung; 104% in the assay on HOP-62 NSCLC; 99.8% in the assay on NCI-H460 lung; 99.8% in the assay with HOP-92 NSCLC. Moreover, the growth in the assay with NCI-H522 lung was 91.2%; in the assay with A549/ATCC NSCLC, 100%; in the assay with 786-0 renal, 102%; in the assay with COLO 205 colon, 112%.
With `CCc1nc2ccc(Cc3ccc(C(=O)NO)cc3)cc2c(=O)n1CCc1ccccc1`, the growth in the assay with NCI-H23 lung is -67.9% (active); in the assay on NCI-H226 lung it was -28.5% (active); in the assay with NCI-H322M lung, 12.1%; in the assay on HOP-62 NSCLC it was -43.4% (active); in the assay with NCI-H460 lung it was 0.149% (active); with HOP-92 NSCLC, -29.5% (active). Further, the growth with NCI-H522 lung was -86.5% (active); with A549/ATCC NSCLC, -41.7% (active); with 786-0 renal it was -58.3% (active); in the assay on COLO 205 colon it was -69.7% (active).
Regarding `C/C(=N\NC(=O)Cn1c(-c2ccc(S(C)(=O)=O)cc2)nc2ccccc21)c1ccc(Cl)cc1`, the growth was 86.9% in the assay with NCI-H23 lung; 83.4% in the assay on NCI-H226 lung; 94.8% in the assay on NCI-H322M lung; 88.6% in the assay with HOP-62 NSCLC; 97.3% with NCI-H460 lung; 98.3% in the assay with HOP-92 NSCLC. For the same molecule, the growth in the assay with NCI-H522 lung is 75.5%; with A549/ATCC NSCLC, 77.6%; in the assay on 786-0 renal, 102%; with COLO 205 colon, 93.4%.
Regarding `CNC(=O)c1nn(C)c2c1C(C)(C)Cc1cnc(Nc3ccc(N4CCN(C)CC4)cc3)nc1-2`, the growth is 2.37% (active) in the assay on NCI-H23 lung; 12.3% in the assay on NCI-H226 lung; 15.1% in the assay with NCI-H322M lung; -9.46% (active) with HOP-62 NSCLC; 7.46% (active) in the assay on NCI-H460 lung; 3.76% (active) in the assay with HOP-92 NSCLC. For the same molecule, the growth with NCI-H522 lung is -29.4% (active); with A549/ATCC NSCLC, -0.797% (active); in the assay on 786-0 renal it was 12.3%; in the assay with COLO 205 colon it was -80.1% (active).
